Most compounds without a hit are left out; they make up all but 3.8% or so of the library.
ATXN2 expr inh: ATXN2 expression inhibition; HEK-293 ATXN2-luciferase reporter, luminescence, 24 h; Potency, µM (doses to about 57 µM), for inactives: at the highest dose activity change, negative = inhibition, usual class: inhibitors; 360,000 compounds, 0.72% hits; AID 1745845; note: % is set by controls: 0 for no effect and ±100 for the full control effect; nearly all actives have a fitted effect of over 55% in size
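ATXN2-luciferase reporter cells (luciferase flanked by upstream and downstream ATXN2 gene portions) were treated 24 h at 37 °C with compounds at up to 57 uM. SteadyGlo luminescence gave expression; GF-AFC fluorescence gave viability.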
TGFb inhibitor: blocks TGF-b signaling. Potency, µM (titrated, usually from 46.1 µM), for the others: top-dose activity, negative = inhibition, usual class: inhibitors. HepG2 CAGA-GFP TGF-b/SMAD3 reporter, GFP fluorescence, 18 h; TGF-beta stimulated, 500 pg/mL final. 410,000 compounds, 1.2% hits; note: % is set by controls: 0 for no effect and ±100 for the full control effect; nearly all actives have a fitted effect of over 65% in size
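Inhibition was scored as loss of TGF-beta-induced (500 pg/mL final, 18 hours, 37 degrees C) GFP in HEPG2 cells carrying a CAGA-GFP reporter, in DMEM with 1% FBS. Well GFP was summed per cell; Activity was normalised to unstimulated and stimulated DMSO wells, then concentration-response fitting.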
ATXN viability: cell viability loss in ATXN counter-screen | AID 651635 | 400,000 compounds, 0.49% hits | S2 cells (HEK-293 line with an ATXN2-luciferase reporter) viability, CellTiter-Fluor protease fluorescence, 24 h | Potency, µM (doses to about 56.7 µM), most hits filed as cytotoxic; note: nearly all actives have a fitted effect of over 40% in size
HepG2 tox-1: counter-screen for TGF-b inhibitors: cytotoxicity in HepG2 cells | HepG2 CAGA-GFP viability, ATP luminescence, 18 h | Potency, µM (top dose mostly 46.1 µM), without a hit: top-dose activity change, negative = cytotoxicity, usual class: cytotoxic | 410,000 compounds, 0.76% hits | AID 588856
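HepG2 CAGA-GFP cells (1000/well, DMEM with 1% FBS) received compound, then TGF-beta at 500 pg/mL final, and were incubated 18 hours at 37 degrees C. Viability was read by CellTiter-Glo luminescence. Media-only wells were set as complete cell-killing and DMSO as no toxicity.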
HT1080 IDH1KD tx: kills HT-1080 cells with IDH1 knockdown; Potency, µM (highest dose often 46.1 µM), for the others: top-dose activity, negative = toxicity, actives largely listed as cytotoxic; AID 686971; HT-1080 IDH1 knockdown viability, ATP luminescence, 48 h; 360,000 compounds, 2% hits;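 note: 0% = DMSO wells and -100% = cell-free medium wells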
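Viability of IDH1-knockdown HT-1080 fibrosarcoma cells was assessed by CellTiter-Glo after 48 h at 37 °C with titrated compound; concentration-effect curves were classified by fit quality and response size.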
HT1080NT lethal: kills 2HG-producing HT-1080-NT fibrosarcoma cells; Potency, µM (highest dose often 46.1 µM), for the others: at the highest dose activity, negative = less viability, usual class: cytotoxic; 360,000 compounds, 1.6% hits; HT-1080-NT fibrosarcoma viability, CellTiter-Glo ATP luminescence, 48 h; AID 686970;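 note: NT is the 2HG producing partner of a matched IDH1 knockdown line; 0% = DMSO-treated cells and -100% = media-only wells without cells; nearly all actives have a fitted effect of over 55% in size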
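Toxicity toward the 2HG-producing NT line was scored as %Activity, normalised to DMSO and no-cell wells, from CellTiter-Glo luminescence after 48 hours' treatment.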
TGFb confirm: confirmation of TGF-b signaling inhibitors in HepG2 reporter cells | shares compounds with TGFb inhibitor | HepG2 CAGA-GFP TGF-b reporter, GFP fluorescence, 18 h; cells stimulated with TGF-beta, 500 pg/mL | Potency, µM (doses to about 46.1 µM), for inactives: at the top dose activity, negative = inhibition, usual class: inhibitors | 1,600 compounds, 63% hits | AID 720534; note: % is set by controls: 0 for no effect and ±100 for the full control effect; nearly all actives have a fitted effect of over 65% in size
HepG2 tox-2: counter-screen for TGF-b inhibitors: cytotoxicity in HepG2 cells; HepG2 CAGA-GFP viability, ATP luminescence, 18 h; cells stimulated with TGF-beta, 500 pg/mL; AID 720535; shares compounds with TGFb inhibitor; Potency, µM (doses to about 46.1 µM), for the others: top-dose activity, negative = cytotoxicity, actives largely listed as inhibitors; 1,600 compounds, 27% hits; note: % is set by controls: 0 for no effect and ±100 for the full control effect; nearly all actives have a fitted effect of over 70% in size
TGFb CCL64 inh: TGF-b inhibition, CCL64 orthogonal assay; shares compounds with TGFb inhibitor; CCL64 CAGA-GFP reporter, TGF-b stimulated, GFP fluorescence, 18 h; Potency, µM (highest dose often 46.1 µM), for the others: at the top dose activity, negative = inhibition, hits mostly inhibitors; 1,600 compounds, 41% hits; note: nearly all actives have a fitted effect of over 65% in size
COP TGFb inh: validation of TGF-b inhibitors in HepG2 COP promoter reporter. shares compounds with TGFb inhibitor. HepG2 COP-GFP TGF-b reporter, GFP fluorescence, 18 h; cells stimulated by added recombinant TGF-beta. Potency, µM (series often up to 46.1 µM), without a hit: at the top dose activity, negative = inhibition, usual class: inhibitors. 1,600 compounds, 3% hits. AID 720537; note: nearly all actives have a fitted effect of over 70% in size
* marks the source's active call; other numbers are inactive results; [ ] = another dose, or the depositor's remark. Calls come from the whole dose curve; as a rule, active = well fitted curve in the direction sought with a large enough effect; inconclusive = small, poorly fitted or top-dose-only effect, or another doubt; inactive = no such curve, though single readings can be large; an effect the other way counts as inactive or inconclusive. Potency is the fitted concentration of half-maximal effect.

`COCCCN1CCN(C2Cc3ccccc3Sc3ccc(Cl)cc32)CC1` (stereo not given) gave ATXN2 expr inh inconclusive, TGFb inhibitor inconclusive, ATXN viability inconclusive, HepG2 tox-1 -55%, HT1080 IDH1KD tx -11% and HT1080NT lethal -2%.
For C[C@H](CCC(=O)O)[C@H]1CC[C@H]2[C@H]3[C@@H](CC[C@]12C)[C@@]1(C)CC[C@@H](O)C[C@H]1C[C@@H]3O the results were ATXN2 expr inh -2%.
Cn1c(SCc2ccccc2)nnc1C1CCCN(Cc2cccc3ncccc23)C1 (stereo not given) was read as ATXN viability inactive.
For Cc1cccc(COCC(Cc2ccccc2)N2CCN(C(=O)c3cc(Cl)cc(Cl)c3)CCC2=O)c1 (stereo not given) the results were ATXN2 expr inh inconclusive, TGFb inhibitor 13µM*, ATXN viability inconclusive, HepG2 tox-1 -26%, HT1080 IDH1KD tx inconclusive, HT1080NT lethal inconclusive, TGFb confirm 8.2µM*, HepG2 tox-2 inconclusive, TGFb CCL64 inh 13µM* and COP TGFb inh 36%.
For O=[N+]([O-])c1cc(S(=O)(=O)Nc2ccccc2)ccc1NCc1ccccc1 the results were ATXN2 expr inh 4%, TGFb inhibitor inconclusive, ATXN viability inactive, HepG2 tox-1 2%, HT1080 IDH1KD tx -5% and HT1080NT lethal 1%.
Screening CC(C)(C)C(=O)N1CCN(c2ccc(NC(=O)c3ccc([N+](=O)[O-])o3)cc2)CC1 returned ATXN2 expr inh 3%, TGFb inhibitor 7.1µM*, ATXN viability inconclusive, HepG2 tox-1 -58%, HT1080 IDH1KD tx 5.2µM*, HT1080NT lethal 4.1µM*, TGFb confirm 7.3µM*, HepG2 tox-2 10µM*, TGFb CCL64 inh inconclusive and COP TGFb inh 13%.
Cc1c(C(=O)N/N=C/c2ccc(N(C)C)cc2)[nH]c2ccc(Cl)cc12 was read as ATXN2 expr inh -24%, TGFb inhibitor 4.5µM*, ATXN viability inconclusive, HepG2 tox-1 -2%, HT1080 IDH1KD tx inconclusive, HT1080NT lethal 5.8µM*, TGFb confirm 2.3µM*, HepG2 tox-2 -8%, TGFb CCL64 inh inconclusive and COP TGFb inh -4%.
`Oc1ccc(C[C@H]2CNC(=S)N2C[C@H]2CCCN2C[C@H](Cc2ccccc2)N2C[C@H](Cc3ccc(O)cc3)N(CCc3ccccc3)C2=S)cc1` gave ATXN2 expr inh inconclusive, TGFb inhibitor 7.1µM*, ATXN viability inconclusive, HepG2 tox-1 2%, HT1080 IDH1KD tx 18µM*, HT1080NT lethal 15µM*, TGFb confirm 6.5µM*, HepG2 tox-2 inconclusive, TGFb CCL64 inh 3.7µM* and COP TGFb inh 48%.
`COc1cc(CNC(C)(C)CO)cc(Br)c1OCc1ccccc1` gave ATXN2 expr inh -42%[11.3 µM], TGFb inhibitor 14%, HepG2 tox-1 5%, HT1080 IDH1KD tx inconclusive and HT1080NT lethal inconclusive.
For COc1ccc(NCc2nc3ccccc3n2CCOc2ccc(C)cc2)cc1 the results were ATXN2 expr inh inconclusive, TGFb inhibitor 14µM*, ATXN viability inconclusive, HepG2 tox-1 -32%, HT1080 IDH1KD tx inconclusive, HT1080NT lethal 18µM*, TGFb confirm 13µM*, HepG2 tox-2 inconclusive, TGFb CCL64 inh 8.2µM* and COP TGFb inh 40%.
`O=C(NCCN1CCOCC1)/C(=C/c1ccc(Cl)cc1)NC(=O)c1ccccc1` gave ATXN2 expr inh -2%, TGFb inhibitor 2%, ATXN viability inactive, HepG2 tox-1 4%, HT1080 IDH1KD tx 3% and HT1080NT lethal 11%.
For CCO[C@@H]1OC(C(=O)NCc2ccccc2)=C[C@H](c2ccc(C(F)(F)F)cc2)[C@H]1CCCO the results were ATXN2 expr inh inconclusive, TGFb inhibitor 18µM*, ATXN viability inconclusive, HepG2 tox-1 -9%, HT1080 IDH1KD tx inconclusive, HT1080NT lethal -28%, TGFb confirm inconclusive, HepG2 tox-2 -28%, TGFb CCL64 inh 21µM* and COP TGFb inh 32%.
CCCC/C=C/[C@H](c1ccccc1)[C@H](CO)Cc1ccccc1 was read as TGFb inhibitor -24% and HepG2 tox-1 -25%.
`N/C(=C\c1ccccc1)c1ccncc1` gave TGFb inhibitor 8% and HepG2 tox-1 11%.
Screening CC(C)(C)OC(=O)[C@H](Cc1ccccc1)NC(=O)c1[nH]cnc1C(=O)Nc1cccc(Cl)c1 returned ATXN2 expr inh inconclusive, TGFb inhibitor 10µM*, ATXN viability 32µM*, HepG2 tox-1 -55%, HT1080 IDH1KD tx inconclusive, HT1080NT lethal inconclusive, TGFb confirm 21µM*, HepG2 tox-2 18µM*, TGFb CCL64 inh inconclusive and COP TGFb inh 30%.

Screens (PubChem BioAssay)
